The nature of this assay: cytotoxicity in primary umbilical vein endothelium – cell-based, Alamar Blue fluorescence, 8-48 h, dry powder, cytotoxicity control for HRAS target identification, late-stage follow-up (AID 720612). The note with it: HUVEC viability, 24 h; series mostly up to 35 µM.

Results filed as inconclusive are left out. Active and inactive are the calls of the source.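 Rule for the calls: active = compounds whose fitted half-maximal viability loss lies within twice the top dose at every treatment time; inconclusive = the three treatment times give differing calls; inactive = inactive at every treatment time.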

In PubChem BioAssay AID720612 (Broad Institute, 2013) one finds outcome data, which are given here for two compounds.

In the case of `Cc1onc(C(=O)N2CCN(C(c3ccncc3)c3ccncc3)CC2)c1[N+](=O)[O-]`, the compound was classed as inactive.

For `CCC(=O)N(c1ccc(OC)c(Cl)c1)C(C(=O)NCCc1ccccc1)c1cccs1` (configuration not stated), the call was inactive.
